Activity calls are given as the source filed them. Unless noted, no rule for the calls is given here.

Assay [1] can be described thus: HepG2 liver cancer cell viability effects, profiling panel, resazurin fluorescence, 24 h, PK04 Diversity Set (AID 1172). The note with it: higher = more signal. (In general: The colour change of resazurin is a common sign of viable cells or microbes.)
Assay [2] is described as follows: basal S. cerevisiae growth modulation, no modifier, primary screen, OD600, strain BY4716, 24 h, basal condition (AID 1173). Particulars: OD600, 24 h, higher = more signal, called active from +8 up or from −8 down.
Assay [3] is described as follows: MM1S myeloma cell viability, profiling panel, resazurin fluorescence, basal, 24 h, PK04 Diversity Set (AID 1174).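 Also: MM1S multiple myeloma cell line.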 Particulars: higher = more signal, called active from +8 up or from −8 down.
Assay [4] addresses Dihydroorotate dehydrogenase (quinone), mitochondrial (Plasmodium falciparum (isolate 3D7)) (UniProt Q08210). As to the kind of experiment: PfDHODH enzyme inhibitors, primary screen, biochemical, C-terminal His tag, absorbance 600 nm (AID 1175).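 Also: recombinant parasite enzyme with a five histidine tag at its C terminus.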 Particulars: DCIP absorbance 600 nm, higher = more signal, called active from +8 up or from −8 down.
A short description of assay [5]: P. aeruginosa biofilm formation inhibitors, primary screen, strain PAO1, LB-PBS medium, absorbance 600 nm (AID 1176). Particulars: P. aeruginosa PAO1 growth/biofilm, A600, 12 h; higher = more signal.
A short description of assay [6]: S. cerevisiae RM11-1a growth modifiers, primary screen, strain RM11-1a, OD600, basal, 24 h (AID 1177).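 Also: cultures grown under basal conditions with no added stressor.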 The note with it: OD600, 24 h, higher = more signal, called active from +8 up or from −8 down.
Assay [7] in a line: E. coli acrAB mutant growth effects, primary screen, E. coli filamentation inducers, strain DRC39, OD650, 24 h (AID 1178).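 Also: growth measured as culture turbidity by optical density at 650 nm.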 The note with it: higher = more signal, called active from +8 up or from −8 down.
The nature of assay [8]: E. coli acrAB mutant growth effects, primary screen, E. coli filamentation inducers, strain DRC39, OD650, 48 h (AID 1179).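 Also: screen aims at cell division blockers that make cells filament.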 Particulars: E. coli DRC39 delta-acrAB growth, higher = more signal, called active from +8 up or from −8 down.
Assay [9] can be described thus: RPMI8226 myeloma cell viability, profiling panel, resazurin fluorescence, basal, 24 h, PK04 Diversity Set (AID 1180).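 Also: RPMI8826 multiple myeloma cell line at 5000 cells per well.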 Particulars: higher = more signal.
For assay [10], the target named is E3 ubiquitin-protein ligase XIAP (Homo sapiens) (UniProt P98170). Put plainly: XIAP binders, primary screen, biophysical, small-molecule microarray, fluorescence 635 nm (AID 1181).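 Also: score merges 667 nm emission and signal to noise over triplicate slides.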 Particulars: small-molecule microarray binding, higher = more signal.
E3 ubiquitin-protein ligase XIAP (Homo sapiens), sequence (P98170 whole entry, looked up): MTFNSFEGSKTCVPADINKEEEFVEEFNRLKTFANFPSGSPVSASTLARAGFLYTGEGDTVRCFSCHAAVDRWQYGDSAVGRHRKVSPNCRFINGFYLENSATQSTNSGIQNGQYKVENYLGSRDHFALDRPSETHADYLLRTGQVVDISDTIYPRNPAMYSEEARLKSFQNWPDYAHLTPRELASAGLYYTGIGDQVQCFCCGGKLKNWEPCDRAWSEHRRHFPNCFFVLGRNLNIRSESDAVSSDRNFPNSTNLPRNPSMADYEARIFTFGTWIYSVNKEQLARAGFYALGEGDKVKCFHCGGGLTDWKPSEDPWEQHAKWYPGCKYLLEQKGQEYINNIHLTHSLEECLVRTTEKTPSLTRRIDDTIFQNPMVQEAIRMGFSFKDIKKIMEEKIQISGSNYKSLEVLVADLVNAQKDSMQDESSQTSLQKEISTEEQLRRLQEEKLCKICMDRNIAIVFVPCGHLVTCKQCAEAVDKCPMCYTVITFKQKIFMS
Assay [11] has as its system XIP peptide (Xip251-270) binding. Put plainly: small-molecule binders of XIP peptide, primary screen, biochemical, small-molecule microarray, fluorescence 635/667 nm, 0.1 µg/mL protein (AID 1182). The note with it: fluorescent protein binding, 635 nm, higher = more signal, called active from +8 up or from −8 down.
Assay [12] relates to XIP peptide (Xip251-270). Put plainly: small-molecule binders of XIP peptide, primary screen, biochemical, small-molecule microarray, fluorescence 635/667 nm, 0.5 µg/mL protein (AID 1183). Particulars: small-molecule microarray binding, fluorescence 635 nm; higher = more signal.
A short description of assay [13]: Plasmodium falciparum growth inhibition, primary screen, strain 3D7, DAPI fluorescence, 100 nL (AID 1184).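 Also: parasites grown inside human red blood cells in medium with human serum.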 The note with it: P. falciparum 3D7 growth, 3 d, higher = more signal.
The target in assay [14] is Homeobox protein Hox-A13 (Mus musculus) (UniProt Q62424). Put plainly: inhibitors of HoxA13-DNA binding, primary screen, biochemical, fluorescence polarization, labeled oligonucleotide (AID 1185). The note with it: 15 min, higher = more signal, called active from +8 up or from −8 down. Background: Polarisation of emitted light reports the rotation of a fluorescent probe.
Homeobox protein Hox-A13 (Mus musculus), sequence (Q62424 whole entry, looked up): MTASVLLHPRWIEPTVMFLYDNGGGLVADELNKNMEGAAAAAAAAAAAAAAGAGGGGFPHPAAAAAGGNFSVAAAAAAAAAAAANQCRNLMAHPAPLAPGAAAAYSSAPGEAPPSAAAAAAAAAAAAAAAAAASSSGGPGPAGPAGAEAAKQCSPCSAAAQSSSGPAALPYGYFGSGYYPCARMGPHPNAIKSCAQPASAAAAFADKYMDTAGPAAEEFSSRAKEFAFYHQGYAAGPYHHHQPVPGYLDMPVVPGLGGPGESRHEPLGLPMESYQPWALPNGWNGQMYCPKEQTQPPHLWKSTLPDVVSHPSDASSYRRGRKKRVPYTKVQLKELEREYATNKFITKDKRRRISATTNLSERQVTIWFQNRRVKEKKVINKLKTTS

Assay [15] can be described thus: inhibitors of hydroxyurea-induced Chk1 phosphorylation, primary screen, imaging, HeLa, phospho-Chk1 antibody, percent positive cells (AID 1186). The note with it: hydroxyurea-induced phospho-Chk1 immunofluorescence imaging, higher = more signal.
The nature of assay [16]: inhibitors of hydroxyurea-induced Chk1 phosphorylation, primary screen, imaging, HeLa, phospho-Chk1 nuclear intensity (AID 1187). Particulars: hydroxyurea-induced phospho-Chk1 immunofluorescence imaging, higher = more signal.

Dihydroorotate dehydrogenase (quinone), mitochondrial (Plasmodium falciparum (isolate 3D7)), sequence (Q08210 whole entry, looked up): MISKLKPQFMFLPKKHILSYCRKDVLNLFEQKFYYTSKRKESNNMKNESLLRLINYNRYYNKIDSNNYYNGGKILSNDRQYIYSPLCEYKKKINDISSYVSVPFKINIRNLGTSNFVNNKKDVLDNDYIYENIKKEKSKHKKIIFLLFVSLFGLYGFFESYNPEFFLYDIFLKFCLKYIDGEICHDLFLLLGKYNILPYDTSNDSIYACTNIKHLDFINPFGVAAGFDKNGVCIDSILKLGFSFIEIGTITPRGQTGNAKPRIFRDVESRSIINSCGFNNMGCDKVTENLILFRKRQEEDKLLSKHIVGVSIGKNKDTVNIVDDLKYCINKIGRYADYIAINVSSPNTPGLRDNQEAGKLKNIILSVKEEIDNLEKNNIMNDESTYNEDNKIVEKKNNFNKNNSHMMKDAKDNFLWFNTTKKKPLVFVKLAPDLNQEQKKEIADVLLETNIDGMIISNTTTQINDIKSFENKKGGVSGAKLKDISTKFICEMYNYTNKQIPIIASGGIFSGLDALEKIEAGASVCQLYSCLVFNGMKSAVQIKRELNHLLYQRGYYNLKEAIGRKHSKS

With `COc1ccc(C(=O)Nc2cccc(CN3C(=O)[C@@]4(O[C@@H](CCn5cc([C@H](O)c6ccccc6)nn5)[C@H]([Si](C)(C)c5ccc(OC)cc5)[C@H]4C)c4ccccc43)c2)cc1`, the z-score is -2.55 in assay [1]; -1.74 (inactive) in [2]; -6.53 (inactive) in [3]; 1.38 (inactive) in [5]; 0.588 (inactive) in assay [6]; 0.259 (inactive) in [7]. In addition, the z-score in assay [8] is -0.237 (inactive); in assay [9], -6.13; in [13], -2.31; in assay [14], 0.472 (inactive); in assay [15] it was -0.694 (inactive); in assay [16], -1.14 (inactive). Besides, the composite z-score in assay [4] was -0.0516 (inactive); in assay [10] it was -0.0228; in assay [11], 0.0252 (inactive); in assay [12] it was 0.575.
`O=C1OCCC/C=C\[C@H]2OC34C=CCN(Cn5nnc6ccccc65)C(=O)[C@H]3N(CCCO)C(=O)[C@@H]4C12` (stereo partly drawn): the z-score in assay [1] is 0.558; in assay [2] it was 0.351 (inactive); in assay [3] it was 0.42 (inactive); in assay [5], 0.77 (inactive); in assay [6] it was -0.44 (inactive); in [7], 0.339 (inactive). The z-score in assay [8] was 0.0024 (inactive); in assay [9] it was 0.702; in [13], -0.0008; in assay [14], -4.13 (inactive); in assay [15], 0.472 (inactive); in assay [16], -0.103 (inactive). The composite z-score in assay [4] is -0.0502 (inactive); in assay [10] it was 0.301; in [11] it was -0.021 (inactive); in [12], 0.652.
`C=CCN1C(=O)[C@@]2(O[C@@H](CCO)[C@H]([Si](C)(C)c3ccc(OC)cc3)[C@H]2C)c2cc(NC(C)=O)ccc21`: the z-score is -0.865 in [1]; -1.47 (inactive) in [2]; -1.6 (inactive) in [3]; -0.188 (inactive) in [5]; 1.48 (inactive) in [6]; 0.166 (inactive) in assay [7]. Also, the z-score is 0.121 (inactive) in [8]; -1.43 in [9]; -2.74 in [13]; -6.52 (inactive) in assay [14]; -0.0604 (inactive) in [15]; 0.348 (inactive) in [16]. In addition, the composite z-score was -1.13 (inactive) in assay [4], 0.436 in [10], 0.149 (inactive) in [11] and 0.258 in assay [12].
Turning to `C=CCC(OC(C)=O)[C@@H]1[C@@H](N(Cc2cc3ccccc3o2)C(=O)c2ccc(C)cc2)c2cc(OCCCO)ccc2N1C(=O)c1ccc(-c2ccccc2)cc1` (stereo partly drawn), the z-score in assay [1] is 0.419; in [2], -2.68 (inactive); in assay [3] it was -0.0884 (inactive); in [5], 0.444 (inactive); in [6], -3.8 (inactive); in assay [7], 1.15 (inactive). Moreover, the z-score was 1.35 (inactive) in assay [8]; 1.07 in assay [9]; -2.58 in assay [13]; -0.468 (inactive) in assay [14]; -1.19 (inactive) in assay [15]; -1.05 (inactive) in [16]. The composite z-score in assay [4] was -3 (inactive); in assay [10], 2.75; in assay [11] it was -0.28 (inactive); in [12] it was -0.294.
On to `O=C1O[C@H](c2ccccc2)[C@H](c2ccccc2)N2[C@H]1[C@@H](C(=O)Nc1nc3ccccc3s1)[C@]1(C(=O)Nc3ccc(C#CC4=CCCCC4)cc31)[C@H]2c1ccc(OCCO)cc1`, for which the z-score was 0.281 in assay [1]; 1.63 (inactive) in assay [2]; -0.543 (inactive) in [3]; 3.01 (inactive) in assay [5]; 1.46 (inactive) in [6]; -0.154 (inactive) in [7]. Also, the z-score in assay [8] is -0.686 (inactive); in assay [9], -0.496; in assay [13], -0.985; in [14] it was -11.7 (active); in assay [15], 0.0032 (inactive); in assay [16], -0.515 (inactive). The composite z-score in [4] was -3.03 (inactive); in assay [10], -0.24; in assay [11], -0.172 (inactive); in assay [12], 0.656.
In the case of `CC(C)OC(=O)C1=CCC(c2cccc(Cl)c2)O1` (stereo not drawn), the z-score in assay [1] was 0.195; in assay [2], -5.96 (inactive); in [3], 0.242 (inactive); in assay [5] it was 0.905 (inactive); in assay [6], -2.25 (inactive); in assay [7] it was -0.138 (inactive). For the same compound, the z-score is 0.143 (inactive) in [8]; -0.501 in assay [9]; -1.39 in assay [13]; -0.554 (inactive) in assay [14]; 0.147 (inactive) in [15]; 0.0282 (inactive) in assay [16]. Moreover, the composite z-score in assay [4] is -0.582 (inactive); in assay [10], -0.197; in assay [11] it was 0.0142 (inactive); in [12], 0.677.
On to `CC1CC/C=C\[C@H]2OC34C=CCN(Cn5nnc6ccccc65)C(=O)[C@H]3N(CCCO)C(=O)[C@@H]4C2C(=O)O1` (stereo partly drawn), for which the z-score in [1] was -0.0236; in assay [2] it was 1.06 (inactive); in [3], 0.502 (inactive); in assay [5] it was -0.221 (inactive); in [6] it was 0.801 (inactive); in [7], 0.0706 (inactive). Also, the z-score in assay [8] is -0.0371 (inactive); in [9] it was 0.623; in assay [13] it was -0.0633; in assay [14] it was -5.65 (inactive); in assay [15], -0.86 (inactive); in assay [16], -0.909 (inactive). The composite z-score in [4] is 0.317 (inactive); in assay [10], 0.244; in [11], 0.75 (inactive); in assay [12] it was 0.13.
Turning to `COc1ccc(C(O)C2C=CC3C(=O)N(c4ccccc4)C(=O)C3N2Nc2ccccc2)c2ccccc12` (stereo not drawn), the z-score in [1] is -1.41; in assay [2], -5.12 (inactive); in [3], -1.42 (inactive); in [5], 1.48 (inactive); in assay [6], 0.163 (inactive); in assay [7], -1.05 (inactive). Besides, the z-score in assay [8] was -0.0025 (inactive); in assay [9] it was -1.95; in assay [13] it was -0.182; in [14], -1.28 (inactive); in assay [15] it was -0.0153 (inactive); in assay [16], -0.861 (inactive). Besides, the composite z-score in [4] was 0.896 (inactive); in [10] it was -0.0049; in assay [11], 2.31 (inactive); in [12] it was 0.573.

The values above are taken from PubChem BioAssay.
